Compounds without any hit were thinned out: in the full panel of roughly 79,000, 15% have a hit. Values without a mark were called inactive. Activity calls are given as the source filed them. Cut-off read from the data, not from the text of the source: active = growth inhibition above about 70%; inactive = the rest.
How the values were obtained:
[1] = NCI Yeast Anticancer Drug Screen. Data for the rad50 strain (AID 155);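 note: 0% = growth of vehicle-only cultures of the same strain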; conditions: S. cerevisiae rad50 strain growth inhibition, stronger effect = higher value
In short: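 Inhibition values express reduced yeast growth in compound-treated cultures relative to vehicle-treated controls.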

[2] = NCI Yeast Anticancer Drug Screen. Data for the mec2-1 strain (AID 157); conditions: S. cerevisiae mec2-1 strain, stronger effect = higher value
In short: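 mec2-1 yeast strain, carrying an alteration in DNA damage repair or cell cycle control, was exposed to compounds; growth inhibition was measured relative to vehicle-treated controls.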

[3] = NCI Yeast Anticancer Drug Screen. Data for the sgs1 mgt1 strain (AID 161);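 note: 0% = growth of cultures given vehicle only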; conditions: S. cerevisiae sgs1 mgt1 strain, stronger effect = higher value
In short: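 Compounds are added to genetically altered yeast, and growth is compared with cultures given vehicle alone to give percent inhibition.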

[4] = NCI Yeast Anticancer Drug Screen. Data for the cln2 rad14 strain (AID 165);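 note: 0% = growth equal to vehicle treated cultures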; conditions: S. cerevisiae cln2 rad14 strain, stronger effect = higher value
In short: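 Yeast carrying cln2 and rad14 alterations (cell cycle control and DNA damage repair) were exposed to compounds. Growth inhibition was measured against vehicle-treated controls.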

[5] = NCI Yeast Anticancer Drug Screen. Data for the bub3 strain (AID 167); conditions: S. cerevisiae bub3 mutant strain, stronger effect = higher value
In short: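 Steps: expose the mutant yeast strain to compound; grow alongside vehicle-treated cultures; measure growth; express inhibition against the vehicle cultures.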

[6] = NCI Yeast Anticancer Drug Screen. Data for the mlh1 rad18 strain (AID 175); conditions: S. cerevisiae mlh1 rad18 strain growth inhibition, stronger effect = higher value
In short: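 Growth inhibition of the yeast strain was measured after compound exposure and expressed relative to vehicle-treated controls. The strain carries defined defects in DNA damage repair.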

[7] = at 5.0 µM (retest, dose inferred, filed as 0.5)
[8] = at 50.0 µM (retest, dose inferred, filed as 5.0)

Row | SMILES | growth inhibition [1, 7] | growth inhibition [1, 8] | growth inhibition ([1]; at 50.0 µM) | growth inhibition [2, 7] | growth inhibition [2, 8] | growth inhibition ([2]; at 50.0 µM) | growth inhibition [3, 7] | growth inhibition [3, 8] | growth inhibition ([3]; at 50.0 µM) | growth inhibition [4, 7] | growth inhibition [4, 8] | growth inhibition ([4]; at 50.0 µM) | growth inhibition [5, 7] | growth inhibition [5, 8] | growth inhibition ([5]; at 50.0 µM) | growth inhibition [6, 7] | growth inhibition [6, 8] | growth inhibition ([6]; at 50.0 µM)
1 | O=Cc1ccccc1O.O=Cc1ccccc1O.[O]=[Mo]=[O] | 5% | 29% | 11.8% | -1% | 36% | 3.65% | 8% | 41% | 8.2% | -7% | 16% | 42% | -3% | 34% | -5.6% | 2% | 46% | 2.45%
2 | O=[N+]([O-])/C=C/c1ccccc1Cl | 91% (active) | 98% (active) | 90.8% (active) | 99% (active) | 99% (active) | 92.8% (active) | 67% | 98% (active) | 93.3% (active) | 68% | 98% (active) | 92.2% (active) | 98% (active) | 99% (active) | 91% (active) | 99% (active) | 99% (active) | 91.2% (active)
3 | CCOP(=S)(OCC)SCc1c(C)c(C)c(CSP(=S)(OCC)OCC)c(C)c1C | 1% | -11% | -4.3% | -4% | -2% | -3.75% | -8% | 2% | -12.2% | 1% | -10% | 45% | -4% | -4% | -0.65% | 2% | -5% | 8.8%
4 | O=C1C(C(Nc2ccccc2)c2ccccc2)=C([O-])c2ccccc21.O=C1C(C(Nc2ccccc2)c2ccccc2)=C([O-])c2ccccc21.[Co+2] (stereo not given) | 66% | 61% | 73.7% (active) | 42% | 62% | 55.6% | 42% | 51% | 73% (active) | 41% | 40% | 35% | 56% | 54% | 77.4% (active) | 45% | 64% | 65.5%
5 | C1CCC(NCC2CCCO2)CC1 (stereo not given) | -12% | 1% | 77.5% (active) | -10% | -21% | 71% (active) | -1% | -9% | 79.5% (active) | 25% | 30% | 76.3% (active) | -2% | 17% | 77.8% (active) | -4% | -31% | 58.3%
6 | Oc1c(Cl)cc(Cl)c2ccccc12 | 11% | 71% (active) | 86.5% (active) | 7% | 38% | 27.6% | 4% | 63% | 91.5% (active) | 5% | 14% | -18.9% | 12% | 44% | 9.2% | 13% | 74% (active) | 87% (active)
7 | COc1ccc([As+](c2ccccc2)(c2ccccc2)c2ccccc2)cc1 | 82% (active) | 98% (active) | 99.1% (active) | 88% (active) | 99% (active) | 98.8% (active) | 93% (active) | 99% (active) | 98.7% (active) | 77% (active) | 98% (active) | 99% (active) | 95% (active) | 99% (active) | 99% (active) | 91% (active) | 98% (active) | 99% (active)
8 | COC1CCC(OC2CC(C3(C)CCC4(CC(O)C(C)C(C(C)/C=C(\C)C(=O)C(C)CC(C)C(=O)O)O4)O3)OC3(OC(C4OC(O)(CO)C(C)CC4C)CC3C)C2C)OC1C (stereo not given) | 7% | 85% (active) | 61.1% | 19% | 83% (active) | 71.8% (active) | 23% | 83% (active) | 63.1% | 65% | 92% (active) | 68.6% | -5% | 59% | 58.1% | 22% | 73% (active) | 69.4%
9 | O=C(N/N=C/c1cc(Br)cc(Br)c1[O-])c1ccccc1O.O=C(N/N=C/c1cc(Br)cc(Br)c1[O-])c1ccccc1O.[Ni+2] | 97% (active) | 98% (active) | 18.4% | 98% (active) | 98% (active) | 87% (active) | 98% (active) | 99% (active) | 61.2% | 93% (active) | 98% (active) | 31.6% | 96% (active) | 97% (active) | 85.5% (active) | 96% (active) | 98% (active) | 55.6%
10 | CN(C)C(=O)OC1C(=O)N(C)c2ccc(Cl)cc2C2(c3ccccc3)N1C2(Cl)Cl (stereo not given) | -18% | 62% | -23.3% | 5% | 69% | -14.8% | -12% | 77% (active) | -22.2% | -11% | 64% | -2.85% | 3% | 74% (active) | -33.4% | -4% | 70% (active) | 13.8%

Reference: PubChem BioAssay (NCI)
